Measured values reported in the supplement of paper PMC10849652.
Targets with a hit are over-represented here; the source holds about 7,900 in all. About 0.6% of all pairs of compound and target were hits.

How the values were obtained:
Experiment in all cases: log2 fold change, soluble protein after heating vs DMSO (PISA); higher = thermal stabilisation; K562 cells, 10 uM, 30 min; active = over 0.2 and 3.5 SD of the protein, either way, in both replicates (recomputed)
[1] = molecular target: YAE1 (UniProt Q9NRH1)
How it was run: (§1)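 K562 cells at 2×10^6 cells/mL were treated for 30 min with 10 μM compound, and aliquots were heated for 3 min over 48°C-58°C before pooling. Extraction used PBS with 0.5% NP-40 at 4°C, and soluble protein was the supernatant after 21,000xg for 90 min, measured by TMTpro 16plex LC-MS/MS with channel sums equalised. Thermal stability values, relative to control samples and from duplicates, are log2 fold changes.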

[2] = molecular target: YBX1 (UniProt P67809)
How it was run: as §1

[3] = molecular target: YES1 (UniProt P07947)
How it was run: as §1

[4] = molecular target: YIPF4 (UniProt Q9BSR8)
How it was run: as §1

[5] = molecular target: YIPF5 isoform 3 (UniProt Q969M3)
How it was run: as §1

[6] = molecular target: YIPF6 (UniProt Q96EC8)
How it was run: as §1

[7] = molecular target: YLPM1 (UniProt P49750)
How it was run: as §1

[8] = molecular target: YOD1 (UniProt Q5VVQ6)
How it was run: as §1

[9] = molecular target: YPEL5 (UniProt P62699)
How it was run: as §1

[10] = molecular target: YWHAB (UniProt P31946)
How it was run: as §1

[11] = molecular target: YWHAQ (UniProt P27348)
How it was run: as §1

[12] = molecular target: YWHAZ (UniProt E7ESK7)
How it was run: as §1

[13] = molecular target: YWHAZ (UniProt P63104)
How it was run: as §1

[14] = molecular target: YY1 (UniProt P25490)
How it was run: as §1

[15] = molecular target: ZADH2 (UniProt Q8N4Q0)
How it was run: as §1

[16] = molecular target: ZBTB17 isoform 2 (UniProt Q13105)
How it was run: as §1

[17] = molecular target: ZBTB21 (UniProt Q9ULJ3)
How it was run: as §1

[18] = molecular target: ZC3H18 (UniProt Q86VM9)
How it was run: as §1

[19] = molecular target: ZBTB43 (UniProt O43298)
How it was run: as §1

[20] = molecular target: YBX1 (UniProt C9J5V9)
How it was run: as §1

Measured: log2 fold change

Chain of YWHAZ (UniProt P63104) (P63104 whole entry, looked up): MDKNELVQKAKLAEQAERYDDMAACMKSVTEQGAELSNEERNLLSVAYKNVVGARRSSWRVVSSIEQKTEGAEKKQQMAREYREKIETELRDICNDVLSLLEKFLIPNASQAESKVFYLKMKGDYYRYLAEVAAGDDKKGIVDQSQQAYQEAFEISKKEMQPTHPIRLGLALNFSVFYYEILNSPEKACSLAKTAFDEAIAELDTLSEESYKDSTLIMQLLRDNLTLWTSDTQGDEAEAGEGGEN
Chain of YWHAQ (P27348 whole entry, looked up): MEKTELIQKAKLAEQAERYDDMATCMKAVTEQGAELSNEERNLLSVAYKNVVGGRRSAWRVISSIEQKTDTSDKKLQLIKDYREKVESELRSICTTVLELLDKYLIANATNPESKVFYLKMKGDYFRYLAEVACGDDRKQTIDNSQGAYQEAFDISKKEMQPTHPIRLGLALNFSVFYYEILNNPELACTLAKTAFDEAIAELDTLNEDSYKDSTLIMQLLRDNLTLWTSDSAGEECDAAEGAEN
Chain of YPEL5 (P62699 whole entry, looked up): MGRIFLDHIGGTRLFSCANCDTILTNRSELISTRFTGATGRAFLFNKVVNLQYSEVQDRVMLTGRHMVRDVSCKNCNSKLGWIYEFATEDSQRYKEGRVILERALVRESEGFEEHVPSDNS
Chain of YAE1 (Q9NRH1 whole entry, looked up): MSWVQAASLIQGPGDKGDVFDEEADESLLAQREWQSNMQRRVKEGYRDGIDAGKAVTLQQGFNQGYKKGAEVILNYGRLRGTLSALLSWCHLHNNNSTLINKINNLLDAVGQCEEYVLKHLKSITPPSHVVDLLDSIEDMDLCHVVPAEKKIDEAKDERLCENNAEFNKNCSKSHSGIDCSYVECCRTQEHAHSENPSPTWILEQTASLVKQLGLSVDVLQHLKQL
Chain of YBX1 (UniProt P67809) (P67809 whole entry, looked up): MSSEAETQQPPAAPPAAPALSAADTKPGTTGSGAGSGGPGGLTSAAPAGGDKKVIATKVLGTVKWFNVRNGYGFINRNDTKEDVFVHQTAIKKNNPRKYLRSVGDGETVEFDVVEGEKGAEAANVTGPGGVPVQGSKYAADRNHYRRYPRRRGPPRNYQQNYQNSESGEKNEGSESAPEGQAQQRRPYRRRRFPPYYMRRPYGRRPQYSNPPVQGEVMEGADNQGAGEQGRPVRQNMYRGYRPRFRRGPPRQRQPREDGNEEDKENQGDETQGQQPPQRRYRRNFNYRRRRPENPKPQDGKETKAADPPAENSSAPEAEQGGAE
Chain of YLPM1 (P49750 whole entry, looked up): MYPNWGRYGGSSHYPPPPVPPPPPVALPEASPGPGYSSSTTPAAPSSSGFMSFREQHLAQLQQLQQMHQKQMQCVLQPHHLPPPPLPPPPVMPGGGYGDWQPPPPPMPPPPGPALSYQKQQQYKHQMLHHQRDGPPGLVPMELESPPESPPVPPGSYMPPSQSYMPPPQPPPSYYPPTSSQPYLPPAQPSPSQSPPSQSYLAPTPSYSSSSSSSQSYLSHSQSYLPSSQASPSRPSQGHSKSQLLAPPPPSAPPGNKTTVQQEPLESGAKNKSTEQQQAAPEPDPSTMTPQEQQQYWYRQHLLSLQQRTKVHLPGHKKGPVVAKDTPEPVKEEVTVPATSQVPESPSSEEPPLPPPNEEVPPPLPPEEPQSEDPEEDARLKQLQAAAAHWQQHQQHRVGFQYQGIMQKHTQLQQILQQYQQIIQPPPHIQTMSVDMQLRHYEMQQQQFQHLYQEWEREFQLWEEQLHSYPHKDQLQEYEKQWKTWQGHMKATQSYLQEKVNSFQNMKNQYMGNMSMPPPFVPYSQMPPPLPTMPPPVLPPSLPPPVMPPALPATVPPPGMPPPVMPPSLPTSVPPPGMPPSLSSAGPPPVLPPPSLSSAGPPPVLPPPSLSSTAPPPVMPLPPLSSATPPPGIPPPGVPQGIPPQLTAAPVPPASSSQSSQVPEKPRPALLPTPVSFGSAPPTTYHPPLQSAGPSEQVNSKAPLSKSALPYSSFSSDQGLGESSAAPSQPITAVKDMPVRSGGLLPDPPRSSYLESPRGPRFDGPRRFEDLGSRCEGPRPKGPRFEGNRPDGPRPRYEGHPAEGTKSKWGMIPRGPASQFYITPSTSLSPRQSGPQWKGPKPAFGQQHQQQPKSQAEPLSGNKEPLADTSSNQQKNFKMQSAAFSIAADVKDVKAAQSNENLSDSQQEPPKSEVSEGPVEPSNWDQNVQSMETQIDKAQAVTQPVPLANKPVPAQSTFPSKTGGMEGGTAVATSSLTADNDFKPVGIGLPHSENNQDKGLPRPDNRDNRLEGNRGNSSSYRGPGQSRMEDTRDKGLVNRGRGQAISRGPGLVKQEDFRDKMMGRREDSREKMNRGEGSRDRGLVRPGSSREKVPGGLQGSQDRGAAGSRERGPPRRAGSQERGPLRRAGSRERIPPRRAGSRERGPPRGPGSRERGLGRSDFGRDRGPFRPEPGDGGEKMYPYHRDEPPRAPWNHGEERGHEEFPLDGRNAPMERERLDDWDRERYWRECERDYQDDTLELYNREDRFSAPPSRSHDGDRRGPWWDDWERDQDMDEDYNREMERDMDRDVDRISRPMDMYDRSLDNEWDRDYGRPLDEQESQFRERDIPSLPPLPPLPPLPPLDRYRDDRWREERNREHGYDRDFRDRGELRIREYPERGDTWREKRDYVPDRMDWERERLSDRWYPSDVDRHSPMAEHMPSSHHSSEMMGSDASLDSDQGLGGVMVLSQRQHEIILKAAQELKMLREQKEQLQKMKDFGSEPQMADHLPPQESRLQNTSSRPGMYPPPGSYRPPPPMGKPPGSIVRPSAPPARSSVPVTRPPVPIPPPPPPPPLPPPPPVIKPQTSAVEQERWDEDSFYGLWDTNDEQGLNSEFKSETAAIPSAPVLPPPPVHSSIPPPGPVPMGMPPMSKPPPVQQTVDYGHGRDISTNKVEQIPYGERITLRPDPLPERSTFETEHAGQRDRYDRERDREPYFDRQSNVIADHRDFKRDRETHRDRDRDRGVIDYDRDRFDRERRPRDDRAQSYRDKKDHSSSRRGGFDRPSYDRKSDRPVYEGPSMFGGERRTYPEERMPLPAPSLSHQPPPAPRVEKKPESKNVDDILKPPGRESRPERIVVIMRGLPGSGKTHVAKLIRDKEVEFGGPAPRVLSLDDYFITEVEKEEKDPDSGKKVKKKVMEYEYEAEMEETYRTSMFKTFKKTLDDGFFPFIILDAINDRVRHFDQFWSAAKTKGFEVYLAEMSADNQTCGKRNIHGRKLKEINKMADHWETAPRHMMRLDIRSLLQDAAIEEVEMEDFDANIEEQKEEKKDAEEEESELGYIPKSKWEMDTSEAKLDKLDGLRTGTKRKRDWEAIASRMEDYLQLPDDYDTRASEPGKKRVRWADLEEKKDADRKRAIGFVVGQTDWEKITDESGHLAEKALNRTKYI
Chain of ZC3H18 (Q86VM9 whole entry, looked up): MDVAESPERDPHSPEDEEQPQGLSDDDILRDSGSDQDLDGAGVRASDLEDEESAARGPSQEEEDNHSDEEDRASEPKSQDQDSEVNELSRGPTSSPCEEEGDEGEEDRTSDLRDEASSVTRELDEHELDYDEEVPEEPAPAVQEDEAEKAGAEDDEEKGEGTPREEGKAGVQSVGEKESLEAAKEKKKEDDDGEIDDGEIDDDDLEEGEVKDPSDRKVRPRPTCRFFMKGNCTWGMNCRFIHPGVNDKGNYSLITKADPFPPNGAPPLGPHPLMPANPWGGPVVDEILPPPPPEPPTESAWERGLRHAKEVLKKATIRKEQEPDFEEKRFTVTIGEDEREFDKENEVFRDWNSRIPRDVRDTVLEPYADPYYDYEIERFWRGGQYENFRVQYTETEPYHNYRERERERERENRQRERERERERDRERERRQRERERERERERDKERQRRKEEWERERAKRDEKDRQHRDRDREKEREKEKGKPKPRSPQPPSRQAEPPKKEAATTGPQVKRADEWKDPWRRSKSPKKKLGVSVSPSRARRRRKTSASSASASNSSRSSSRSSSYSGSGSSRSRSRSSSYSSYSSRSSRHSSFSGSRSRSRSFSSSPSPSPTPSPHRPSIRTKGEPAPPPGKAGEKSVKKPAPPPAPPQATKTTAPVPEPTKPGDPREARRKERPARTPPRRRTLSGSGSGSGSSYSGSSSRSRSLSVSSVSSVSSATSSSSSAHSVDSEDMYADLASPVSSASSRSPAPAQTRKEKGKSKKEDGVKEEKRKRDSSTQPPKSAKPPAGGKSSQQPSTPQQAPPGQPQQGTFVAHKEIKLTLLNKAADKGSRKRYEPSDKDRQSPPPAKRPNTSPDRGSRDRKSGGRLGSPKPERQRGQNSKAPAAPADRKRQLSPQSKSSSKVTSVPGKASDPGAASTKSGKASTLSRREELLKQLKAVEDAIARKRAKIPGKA
Chain of YIPF5 isoform 3 (Q969M3 whole entry, looked up, canonical isoform): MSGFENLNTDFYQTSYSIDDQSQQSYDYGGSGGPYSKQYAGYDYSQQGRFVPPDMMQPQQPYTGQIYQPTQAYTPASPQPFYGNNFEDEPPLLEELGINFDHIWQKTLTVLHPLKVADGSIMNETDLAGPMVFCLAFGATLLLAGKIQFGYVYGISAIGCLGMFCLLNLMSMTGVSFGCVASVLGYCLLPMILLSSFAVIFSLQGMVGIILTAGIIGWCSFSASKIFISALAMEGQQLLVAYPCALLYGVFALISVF
Chain of YWHAB (P31946 whole entry, looked up): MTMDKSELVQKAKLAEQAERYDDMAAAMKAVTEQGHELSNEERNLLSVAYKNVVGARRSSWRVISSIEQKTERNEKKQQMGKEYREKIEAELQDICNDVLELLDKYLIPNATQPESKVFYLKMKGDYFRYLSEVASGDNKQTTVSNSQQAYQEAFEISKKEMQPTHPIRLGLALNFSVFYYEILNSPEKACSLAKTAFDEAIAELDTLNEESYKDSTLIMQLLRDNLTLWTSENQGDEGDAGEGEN
Chain of YIPF6 (Q96EC8 whole entry, looked up): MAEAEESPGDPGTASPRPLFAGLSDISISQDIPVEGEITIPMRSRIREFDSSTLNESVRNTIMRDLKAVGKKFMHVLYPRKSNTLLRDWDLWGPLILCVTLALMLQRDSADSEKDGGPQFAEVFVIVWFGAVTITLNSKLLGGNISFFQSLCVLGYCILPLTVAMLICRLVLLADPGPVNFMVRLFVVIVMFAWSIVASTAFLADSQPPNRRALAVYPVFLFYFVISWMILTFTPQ

NC1(c2ccc(-c3nc4ccn5c(=O)[nH]nc5c4cc3-c3ccccc3)cc2)CCC1
inactive: [1] 0.086 | [2] 0.306 | [3] -0.012 | [4] -0.01 | [5] 0.017 | [6] -0.024 | [7] -0.046 | [8] -0.138 | [9] -0.026 | [10] -0.056 | [11] 0.007 | [12] -0.206 | [13] 0.066 | [14] 0.011 | [15] 0.106 | [16] -0.143 | [17] 0.047 | [18] 0.032

C=CC(=O)N1CCC[C@@H](n2nc(-c3ccc(Oc4ccccc4)cc3)c3c(N)ncnc32)C1 [ibrutinib]
inactive: [1] -0.008 | [2] 0.103 | [3] 0.188 | [4] 0.009 | [5] -0.005 | [6] -0.001 | [7] -0.117 | [8] -0.016 | [9] 0.054 | [10] -0.013 | [11] 0.002 | [12] -0.167 | [13] 0.019 | [14] -0.032 | [15] 0.125 | [16] -0.05 | [17] -0.174 | [19] 0.064 | [18] 0.002

Fc1ccc(Cl)cc1-c1nc(Nc2ccncc2)c2nccnc2n1
inactive: [1] 0.007 | [2] -0.273 | [3] -0.179 | [4] -0.014 | [5] 0.024 | [6] 0.138 | [7] 0.057 | [8] 0.021 | [9] -0.028 | [10] 0.048 | [11] 0.146 | [12] 0.099 | [13] 0.081 | [14] 0.073 | [15] -0.011 | [17] -0.022 | [19] -0.194 | [18] -0.134

CCCc1cc(C)[nH]c(=O)c1CNC(=O)c1cc(-c2ccnc(N3CCN(C)CC3)c2)cc2c1cnn2C(C)C
inactive: [1] -0.083 | [2] 0.055 | [3] 0.075 | [4] -0.036 | [5] -0.005 | [6] -0.067 | [7] 0.083 | [8] -0.017 | [9] 0.014 | [10] -0.031 | [11] 0.241 | [12] -0.393 | [13] 0.056 | [14] -0.006 | [15] 0.004 | [16] -0.158 | [17] -0.008 | [18] -0.011

CC(C)(O)CC(=O)NCCn1ccc2ncnc(Nc3ccc(Oc4cccc(C(F)(F)F)c4)c(Cl)c3)c21
inactive: [1] 0.072 | [2] 0.162 | [3] -0.054 | [4] -0.012 | [5] -0.094 | [6] 0.019 | [7] -0.002 | [8] -0.113 | [9] 0.041 | [10] -0.013 | [11] -0.084 | [12] 0.021 | [13] 0.027 | [14] -0.026 | [17] 0.101 | [19] 0.175 | [18] 0.034
active: [15] -0.323

NC(=O)c1cnc(N[C@@H]2CCCC[C@@H]2N)nc1Nc1cccc(-n2nccn2)c1
inactive: [1] -0.038 | [20] -0.031 | [2] 0.048 | [3] -0.114 | [4] 0.091 | [5] -0.016 | [6] -0.088 | [7] -0.034 | [8] -0.061 | [9] -0.019 | [10] -0.05 | [11] 0.172 | [12] -0.186 | [13] 0.108 | [14] -0.037 | [15] -0.025 | [17] -0.044 | [19] 0.092 | [18] -0.221

O=C(Nc1nc2ccccc2n1CCN1CCOCC1)c1cccc([N+](=O)[O-])c1 [IRAK-1-4 Inhibitor I]
inactive: [1] 0.103 | [20] 0.049 | [2] -0.117 | [3] -0.152 | [4] 0.093 | [5] -0.035 | [6] 0.029 | [7] -0.06 | [8] 0.019 | [9] -0.093 | [10] 0.127 | [11] 0.084 | [12] 0.005 | [13] 0.105 | [14] -0.026 | [15] 0.036 | [17] 0.006 | [19] -0.043 | [18] -0.036

Oc1cc(-c2nc(-c3ccccc3)[nH]c2-c2ccncc2)ccc1Cl
inactive: [1] -0.015 | [2] -0.053 | [3] -0.112 | [4] -0.054 | [5] -0.05 | [6] -0.041 | [7] -0.024 | [8] -0.02 | [9] 0.213 | [10] -0.02 | [11] 0.284 | [12] -0.068 | [13] 0.096 | [14] -0.053 | [15] 0.121 | [17] -0.067 | [19] -0.064 | [18] 0.015

CCN(CCCOc1ccc2c(Nc3cc(CC(=O)Nc4cccc(F)c4)[nH]n3)ncnc2c1)CCOP(=O)(O)O [barasertib]
inactive: [1] 0.097 | [2] -0.127 | [3] -0.006 | [4] 0.026 | [5] -0.08 | [6] -0.041 | [7] 0.03 | [8] 0.051 | [9] 0.121 | [10] 0.003 | [11] 0.006 | [12] 0.114 | [13] -0.002 | [14] -0.01 | [15] 0.049 | [16] -0.048 | [17] -0.043 | [19] -0.105 | [18] -0.05

O=C1c2ccccc2-c2n[nH]c3cccc1c23
inactive: [1] -0.048 | [20] -0.143 | [2] -0.051 | [3] -0.153 | [4] 0.033 | [5] -0.153 | [6] -0.018 | [7] 0.02 | [8] 0.012 | [9] -0.158 | [10] 0.001 | [11] 0.089 | [12] 0.008 | [13] 0.045 | [14] -0.07 | [15] 0.03 | [17] 0.006 | [19] -0.161 | [18] -0.211

COc1cc(C(=O)O)ccc1NC(=O)[C@@H]1N[C@@H](CC(C)(C)C)[C@](C#N)(c2ccc(Cl)cc2F)[C@H]1c1cccc(Cl)c1F [idasanutlin]
inactive: [1] 0.124 | [20] 0.131 | [2] 0.159 | [3] 0.041 | [4] -0.049 | [5] -0.051 | [6] -0.008 | [7] -0.026 | [8] -0.038 | [10] -0.053 | [11] -0.084 | [12] -0.061 | [13] -0.026 | [14] 0.077 | [15] -0.235 | [17] 0.026 | [19] 0.002 | [18] 0.23
active: [9] 0.491

CC(C)C[C@@H](C=O)NC(=O)[C@H](CC(C)C)NC(=O)[C@H](CC(C)C)NC(=O)OCc1ccccc1
inactive: [1] 0.007 | [2] 0.083 | [3] 0.068 | [4] -0.016 | [5] -0.012 | [6] 0.02 | [7] 0.028 | [8] 0.045 | [9] 0.05 | [10] -0.003 | [11] -0.184 | [12] 0.019 | [13] -0.098 | [14] 0.091 | [15] -0.045 | [17] -0.013 | [19] 0.05 | [18] -0.042

Cc1cccc(-c2[nH]c(C(C)(C)C)nc2-c2ccc3nccnc3c2)n1
inactive: [1] 0.019 | [20] -0.03 | [2] -0.11 | [3] 0.008 | [4] -0.067 | [5] -0.073 | [6] 0.047 | [7] 0.043 | [8] 0.026 | [9] 0.097 | [10] 0.021 | [11] 0.05 | [12] -0.064 | [13] 0.009 | [14] 0.039 | [15] -0.004 | [17] -0.03 | [19] -0.04 | [18] -0.029

COc1cc(Nc2ncc3c(n2)-c2ccc(Cl)cc2C(c2c(F)cccc2OC)=NC3)ccc1C(=O)O [alisertib]
inactive: [1] -0.065 | [2] -0.066 | [3] -0.211 | [4] -0.134 | [5] -0.009 | [6] 0.419 | [7] 0.017 | [8] 0.19 | [9] 0.086 | [10] 0.012 | [11] -0.001 | [12] -0.041 | [13] -0.028 | [14] -0.062 | [15] 0.021 | [16] 0.136 | [17] -0.154 | [18] -0.085

COc1cccc2cc(-c3nc([C@H]4CC[C@H](C(=O)O)CC4)n4ncnc(N)c34)[nH]c12
inactive: [1] 0.016 | [2] -0.091 | [3] -0.256 | [4] 0.06 | [5] 0.017 | [6] 0.02 | [7] 0.053 | [8] 0.011 | [9] -0.142 | [10] 0.014 | [11] -0.098 | [12] 0.187 | [13] -0.052 | [14] 0.009 | [15] -0.059 | [16] -0.006 | [17] 0.129 | [18] 0.014
